Measured values taken from PubChem BioAssay AID938 (National Center for Advancing Translational Sciences (NCATS), 2007).
“And” between values parts separate entries of the source, which are not always exact repeats. Equal entries are not always repeated. In all, about 73,000 compounds went through this assay and about 1,800 (2.5%) were called active. About 13% were inconclusive and are not listed. The full list was thinned out, with actives kept by preference. Values without a mark were called inactive. Calls follow the shape of the dose curve; as a rule, active = well fitted activation curve with a large enough effect; inconclusive = small, poorly fitted or top-dose-only effect; inactive = no such curve, though single readings can be large or run the other way.

experiment: qHTS Assay for Agonists of the Thyroid Stimulating Hormone Receptor: Activators of Intracellular cAMP Concentrations in Parental HEK 293; conditions: parental HEK293 CNG cAMP sensor, membrane potential fluorescence; series mostly up to 57.1 µM; activation: at the top concentration; also: nearly all actives have a fitted effect of over 55% in size; as to activation: % of control where 0% means no effect
Procedure, shortened: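 Counterscreen for endogenous-receptor signalling: CNG-channel HEK 293 cells report cAMP rise by membrane depolarization. After 60 min dye equilibration with 100 uM RO 20-1724, compounds incubated 30 min before bottom-read fluorescence at 590 nm.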
Potency is read from the fitted curve at half-maximal effect.

Q: For `Cc1cc(C)c(C#N)c(SCc2ccccc2C(=O)O)n1`, which “activation” value is on record?
A: 5.96%

Q: Which “activation” value does the source give for `CC(=O)c1nc(N2C(=O)C3CC=C(C)CC3C2=O)sc1C` (configuration not stated) here?
A: 1.5%

Q: For `Cc1cccc(-n2ncc3c(N4CCc5ccccc54)ncnc32)c1`, which “activation” value is on record?
A: 9.9%

Q: For `COc1ccc(C2C(C(=O)Nc3ccccc3OC)=C(C)Nc3nnnn32)c(OC)c1` (configuration not stated), which “activation” value is on record?
A: 5.5%

Q: For `COc1ccc(C(=O)N2CCC3(CC2)CCN(c2ccccn2)CC3)cc1`, which “activation” value is on record?
A: 14.2%

Q: With `COC(=O)C1C(=O)c2c([nH]c(C(=O)OCCSC)c2C)CC1C` (configuration not stated) as the molecule, how does the “activation” value read?
A: 13%

Q: Which “activation” value does the source give for `O=C(CN1C(=O)CSc2ncccc21)N1CCOCC1` here?
A: -3.29%

Q: For `CCOC(=O)C(C(=O)OCC)C(C#N)c1ccccc1` (configuration not stated), which “activation” value is on record?
A: 14.2%

Q: With `CCOC(=O)c1[nH]c2c(c1C)C(=O)CC(c1ccc(N(C)C)cc1)C2` (configuration not stated) as the molecule, how does the “activation” value read?
A: 10%

Q: Which activation does the source give for `CC(=O)OCC1OC(C#Cc2ccccc2Cl)C=CC1OC(C)=O` (configuration not stated) here?
A: -0.512% [at 11.4 µM]

Q: For `COC(=O)[C@@H]1CC[C@H](C)[C@@H](c2ccc(C)cc2)N1C(=O)c1ccc(/C=N\O[C@@H](C)c2cn([C@H](CO)Cc3ccccc3)nn2)cc1`, which activation is on record?
A: 9.66% [at 11.4 µM] and 5.24% [at 11.4 µM]

Q: For `c1ccc(COc2nsnc2N2CCOCC2)cc1`, which “activation” value is on record?
A: 27.1%

Q: With `COC(=O)[C@@]1(Cc2ccc(F)cc2)[C@H]2c3cc(C(=O)N4CCCC4)n(Cc4ccc(OC(F)(F)F)cc4)c3C[C@H]2CN1C(=O)c1ccccc1` as the molecule, how does the Potency read?
A: 1.58 µM (active)

Q: With `CC(=O)N1CCC2(CCCN(c3ncccn3)C2)CC1` as the molecule, how does the “activation” value read?
A: 5.39%

Q: With `Cc1ccccc1-c1nc(N(C)Cc2ccco2)c2ccccc2n1` as the molecule, how does the Potency read?
A: 25.1 µM (active)

Q: For `O=C(Nc1cccc(F)c1)N1CCC2(CC1)CCN(S(=O)(=O)c1ccccc1)CC2`, which “activation” value is on record?
A: -5.07%

Q: For `c1ccc(-n2nnnc2N2CCOCC2)cc1`, which “activation” value is on record?
A: -5.36%

Q: For `O=C(OCC(COC(=O)c1ccccc1)(COC(=O)c1ccccc1)COC(=O)c1ccccc1)c1ccccc1`, which “activation” value is on record?
A: 20%

Q: With `Cn1c(=O)n2n(c1=O)[C@H]1[C@H](O)[C@H]3O[C@H]3C(=O)[C@H]1CC2` as the molecule, how does the activation read?
A: 0.42% [at 11.4 µM]

Q: For `COC(=O)Cn1cc(C(=O)c2cccs2)c2ccccc21`, which “activation” value is on record?
A: 18.6%

Q: For `CN1CCN(c2ccc(NC(=O)COc3ccc(Cl)cc3Cl)cc2)CC1`, which “activation” value is on record?
A: -35.6%

Q: With `CCCCn1c(CCCNC(=O)CC)nc2ccccc21` as the molecule, how does the “activation” value read?
A: 14.9%

Q: For `O=C(CNCCO)NC12CC3CC(CC(C3)C1)C2`, which “activation” value is on record?
A: 6.62%

Q: With `CCCn1c(C(O)c2cc(OC)ccc2OC)nc2ccccc21` (configuration not stated) as the molecule, how does the “activation” value read?
A: 17.2%

Q: Which “activation” value does the source give for `O=C(CCSc1ccccc1)NCCSc1ccccn1` here?
A: 15.3%

Q: With `O=C(CSc1nnc(-c2cccs2)n1Cc1ccco1)c1ccc2c(c1)OCO2` as the molecule, how does the Potency read?
A: 31.6 µM (active)

Q: With `CCOC(=O)c1ccc(N2C(=O)CC(N3CCC(C(=O)OCC)CC3)C2=O)cc1` (configuration not stated) as the molecule, how does the “activation” value read?
A: -3.39%

Q: Which “activation” value does the source give for `CCC1Oc2ccc(Cl)cc2N(CC(=O)O)C1=O` (configuration not stated) here?
A: 9.51%

Q: For `COc1ccc(OC)c(C(=O)c2ccc(C(=O)O)cc2)c1`, which “activation” value is on record?
A: 2.61%

Q: Which Potency does the source give for `C(=C\c1ccccc1)/CSc1nnc(-c2cccnc2)n1Cc1ccco1` here?
A: 15.8 µM (active)

Q: For `Fc1ccc2nc(-c3ccccc3)nc(SCc3nnc(-c4ccccc4)o3)c2c1`, which “activation” value is on record?
A: 19.2%

Q: For `CC(=O)OCC1OC(C#CCCCc2ccccc2)C=CC1OC(C)=O` (configuration not stated), which activation is on record?
A: -0.905% [at 11.4 µM]

Q: Which “activation” value does the source give for `CN1CCC2(CC1)NC(=O)NC2=O` here?
A: 2.1%

Q: Which Potency does the source give for `COc1c(C)cccc1C(=O)Nc1cc(Cl)ccc1N1CCOCC1` here?
A: 25.1 µM (active)

Q: With `CC(C)N(CCNC(=O)c1ccc(-n2c(=O)c(=O)[nH]c3ccccc32)cc1)C(C)C` as the molecule, how does the “activation” value read?
A: -3.64%

Q: For `COCCOC(=O)C1=C(C)NC(=O)CC1c1cc2c(cc1Br)OCO2` (configuration not stated), which “activation” value is on record?
A: -2.69%

Q: For `Cc1cc(NC(=O)CN2CCCCC2C)nc2c1c(=O)oc1ccccc12` (configuration not stated), which “activation” value is on record?
A: 1.59%

Q: For `CCC[C@H]1C(=O)N2C(N(C)C)=Nc3ccc(C)cc3N2C1=O`, which activation is on record?
A: -3.93% [at 25.6 µM]

Q: With `CC1CCN(C(=O)Cn2cc(C(=O)c3ccco3)c3ccccc32)CC1` as the molecule, how does the Potency read?
A: 20 µM (active)

Q: For `Clc1ccccc1-c1cc(NCCN2CCOCC2)ncn1`, which “activation” value is on record?
A: 6%

Q: With `Cc1ccc(C(=O)NC2CC(C)(C)NC(C)(C)C2)c(C)c1` as the molecule, how does the “activation” value read?
A: 0.884%

Q: For `COc1cc2c(cc1OC)C(c1ccc(C)o1)CC(=O)N2` (configuration not stated), which “activation” value is on record?
A: -0.178%

Q: For `O=C(Cn1nnc(-c2ccccc2)n1)NCc1ccc2c(c1)OCO2`, which “activation” value is on record?
A: 12.1%

Q: With `Cc1ccc(C(=O)Nc2ccccc2C(=O)NC2CCCCC2)cc1S(=O)(=O)N1CCOCC1` as the molecule, how does the Potency read?
A: 15.8 µM (active)

Q: Which Potency does the source give for `Cc1cccc2cc(CN(Cc3ccc4c(c3)OCO4)Cc3nnnn3C3CCCC3)c(=O)[nH]c12` here?
A: 31.6 µM (active)

Q: For `COC(=O)c1ccc(NC(=O)c2ccco2)cc1`, which “activation” value is on record?
A: 8.99%

Q: For `CN(Cc1ccco1)c1cc(-c2ccccc2C(F)(F)F)ncn1`, which “activation” value is on record?
A: 22.4%

Q: With `CCSC(C)CC1C/C(=N/O)c2c(C)noc2C1` (configuration not stated) as the molecule, how does the “activation” value read?
A: 24.2%

Q: For `Cc1ccc(OCc2nc(C#N)c(N3CCCC3)o2)cc1`, which Potency is on record?
A: 20 µM (active)

Q: Which “activation” value does the source give for `CCc1c(C)sc(NC(=O)OC)c1C(=O)N1CCOCC1` here?
A: -1.6%

Q: Which activation does the source give for `COc1cccc([C@H](O)Cn2cc(-c3ccc(CON=C(C)C)cc3)nn2)c1` here?
A: 14.1% [at 11.4 µM]

Q: With `c1ccc(-c2oc3ncnc(N4CCOCC4)c3c2-c2ccccc2)cc1` as the molecule, how does the Potency read?
A: 15.8 µM (active)
